# Bioassay records (PubChem)
# Shown are actives, neighbours in structure and some others; about 19% of the full set was active somewhere.
# SW480 rereplic = DNA re-replication induction in SW480 cells. SW480 DNA re-replication, Hoechst DNA content imaging, 48 h. Potency, µM (top dose mostly 46.1 µM), for inactives: top-dose re-replication activation, most hits filed as activators. hit rate 1.8% among 340,000; further: potency means the concentration at half of the fitted maximal effect; % of control where 0% means no effect; nearly all actives have a fitted effect of over 55% in size
#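 First, 250 cells per well were seeded. Next, compound or vehicle (23 nL) was pinned in, plates sat 48 hr at 37 C. Finally Hoechst was added for 40 min before fluorescence scanning.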
# DT40 TDP1 CPT = DT40-hTDP1 cell growth loss with CPT; hit rate 12% among 420,000; chicken DT40 Tdp1-/-;hTDP1 cells + 20 nM CPT, ATP luminescence, 48 h; Potency, µM (series often up to 46.2 µM), for inactives: at the top dose activity change, negative = growth inhibition, usual class: inhibitors; AID 686979; further: potency means the concentration at half of the fitted maximal effect; on the % scale 0 is the no-effect control and ±100 the full control effect; nearly all actives have a fitted effect of over 55% in size
#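 Chicken DT40 Tdp1-/- cells stably complemented with human TDP1 were seeded at 400 cells/well in medium containing 20 nM camptothecin, exposed to pin-transferred compounds, and grown at 37 °C for at least 48 hr. Viability was read as ATP luminescence.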
# IL-1B inflam inh = inhibitors of inflammasome signaling (IL-1 beta secretion) | THP-1 LPS/ATP IL-1B secretion, AlphaLISA, 16 h; active compounds read low | activity change, % at 57.5 µM | hit rate 4.7% among 360,000; in the data active means activity change below about -50%; inconclusive means mostly about -30% to -49%; further: on the % scale 0 is the no-effect control and ±100 the full control effect
#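 Secreted IL-1B measured by AlphaLISA bead assay after 16 h compound exposure of THP-1 cells; compounds (final up to 57.5 uM) added 1 h before LPS (250 ng/mL) and ATP (1.25 mM) stimulation; lower signal means less secretion.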
# TDP1 cell noCPT = qHTS for Inhibitors of human tyrosyl-DNA phosphodiesterase 1 (TDP1): qHTS in cells in absence of CPT; DT40 Tdp1-/- hTDP1 cells, no CPT, ATP luminescence, 48 h; Potency, µM (highest dose often 46.2 µM), inactives show at the top dose activity change, negative = growth inhibition, actives largely listed as inhibitors; hit rate 15% among 420,000; further: potency means the concentration at half of the fitted maximal effect; on the % scale 0 is the no-effect control and ±100 the full control effect; nearly all actives have a fitted effect of over 55% in size
#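 Chicken DT40 Tdp1-/- cells stably complemented with human TDP1 were seeded at 400 cells/well with DMSO in place of 20 nM camptothecin. After compound pinning, cells grew at least 48 hr at 37 °C; viability read by CellTiter-Glo luminescence.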
# MCF10A rereplic = inducers of DNA re-replication in MCF 10A breast cells; hit rate 2.9% among 350,000; Potency, µM (highest dose often 46.1 µM), for the others: at the top dose activity, positive = re-replication, most hits filed as activators; MCF 10A DNA re-replication, Hoechst nuclear intensity, 48 h; further: potency means the concentration at half of the fitted maximal effect; % of control where 0% means no effect; nearly all actives have a fitted effect of over 50% in size
# Chronic BCR inh = chronic active BCR signaling inhibition. ABC-DLBCL IkBa-CBG/CBR reporter, luminescence ratio, 4 h. Potency, µM (highest dose often 46.1 µM), for inactives: at the highest dose activity change, negative = inhibition, hits mostly inhibitors. hit rate 0.05% among 340,000. AID 493014; active means well fitted inhibition curve with a large enough effect in the signal ratio, with a control signal flat, not every such curve was filed as active; inconclusive means small, poorly fitted or top-dose-only effect, or effect the other way, or a change in a side signal; the % refers to the signal ratio;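 further: potency means the concentration at half of the fitted maximal effect; plate controls were basal doxycycline-induced cells for no effect and cells given 10 µM MG132 for full effect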
#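 TMD8 human ABC-DLBCL cells with doxycycline-inducible IκBα–green luciferase fusion and unfused red luciferase, in 0.5% FBS medium; compounds up to 46 uM, 4 h at 37C. Green/red luminescence ratio, filter-overlap corrected, fitted to concentration-response curves.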
# The depositor's hits bear a star; i = inactive; ? = inconclusive; · = no result given. Unless noted, the call rests on the fitted dose curve; in most records, active means well fitted curve in the direction sought with a large enough effect; inconclusive means small, poorly fitted or top-dose-only effect, or another doubt; inactive means no such curve, though single readings can be large; an effect the other way counts as inactive or inconclusive.
SMILES,SW480 rereplic,DT40 TDP1 CPT,IL-1B inflam inh,TDP1 cell noCPT,MCF10A rereplic,Chronic BCR inh
COc1ccc2c(c1)CC(C(=O)NCCN1CCN(c3cccc(Cl)c3)CC1)CO2 (centres undefined),·,16µM*,·,15µM*,·,·
CC(C)=CCC12Oc3cc(O)ccc3C1(O)Oc1cc(O)c([C@H]3C=C(C)CC(c4ccc(O)cc4O)[C@H]3C(=O)c3ccc(O)cc3O)c(O)c1C2=O (some centres undefined),-18%,?,22,26µM*,?,·
CC(=O)Nc1nc(-c2ccc([N+](=O)[O-])cc2)cs1,-42%,?,-13,?,0%,?
COc1ccc(CN2C(=O)N(c3cccc(C)c3)C(=O)C2CC(=O)Nc2ccc(F)cc2)cc1OC (centres undefined),·,-15%,·,?,·,·
CCn1c2ccccc2c2cc(CN3CCN(S(C)(=O)=O)CC3)ccc21,12%,15µM*,-9,16µM*,22%,3%
O=C(/C=C/c1cccs1)NC(=S)NNC(=O)c1ccccc1O,?,5.2µM*,112,4.6µM*,?,?
Cc1ccc(C=Nc2ccccc2C(N)=O)cc1,?,2.8µM*,41,3.2µM*,12µM*,?
Cc1ccccc1-c1noc(-c2ccc(N3CCC(C)CC3)c([N+](=O)[O-])c2)n1,·,-25%,·,-12%,·,·
O=C(O)CC1c2ccccc2CCN1C(=O)Nc1cc(Cl)ccc1Cl (centres undefined),·,21µM*,·,21µM*,·,·
CC(=O)N1CCCC(c2cc(C(=O)Nc3ccccc3)no2)C1 (centres undefined),·,-25%,2,?,·,·
O=C(NC(Cc1ccccc1)C(=O)N1CCCCCC1)c1ccccc1 (centres undefined),1%,-19%,-10,?,13%,-1%
N=c1ccn2c(n1)OCC1C2O[C@@H](O)[C@H]1O (some centres undefined),·,0.13µM*,·,0.15µM*,·,·
COc1ccc(S(=O)(=O)Nc2cc(C(C)C)c(O)cc2C)cc1,2%,?,-8,?,5%,?
Cc1sc2nc(CN(C(=O)NC3CCCCC3)C3CCCCC3)[nH]c(=O)c2c1C,-4%,18µM*,-29,21µM*,6%,0%
C/C(=N/Nc1cc(-c2ccccc2)nc(-c2ccccc2)n1)c1ccc(O)cc1,-2%,16µM*,-105*,13µM*,18µM*,?
Cc1ccc(-c2csc3ncn(-n4c(C)ccc4C)c(=O)c23)o1,5%,23µM*,-1,18µM*,-11%,-1%
COC(=O)c1scc(-c2ccc(C)cc2)c1S(=O)(=O)Nc1cc(C)ccc1OC,·,?,·,23µM*,·,·
O=C1C(=O)N(CCCN2CCOCC2)C(c2ccc([N+](=O)[O-])cc2)/C1=C(/O)c1ccc2c(c1)OCO2 (centres undefined),6%,-21%,-2,1%,20%,0%
COc1cc(/C=C/c2nc3ccccc3c(=O)[nH]2)cc(Cl)c1O,3%,1%,-1,-7%,-7%,5%
COc1ccc(-c2cc(C(=O)Nc3cc(C(F)(F)F)ccc3Cl)no2)cc1,·,5%,·,0%,·,·
CC(C)C[C@]1(c2ccccc2)ON(c2ccccc2C(F)(F)F)C1=O,?,?,-11,-14%,?,-3%
COc1ccc(NC(=O)CSc2nc3c(c(=O)n2C)SCC3)cc1OC,?,2%,i,-10%,5%,-5%
COc1ccc(NC(=O)CSc2nc3sc4c(c3c(=O)n2-c2ccc(OC)cc2)CCN(C)C4)cc1,-3%,-21%,-8,?,?,?
CCOP(=O)(OCC)c1nc(-c2ccccc2Cl)oc1N1CCOCC1,-18%,4%,6,-15%,?,0%
COc1ccc(C(=O)CC(=O)C(=O)Nc2cccc(F)c2)cc1,2%,?,-10,15µM*,0%,-4%
SMILES,SW480 rereplic,DT40 TDP1 CPT,IL-1B inflam inh,TDP1 cell noCPT,MCF10A rereplic,Chronic BCR inh
COc1cc(C(=O)Nc2ccc(N3CCCS3(=O)=O)cc2)c([N+](=O)[O-])cc1OC,1%,-5%,-6,-14%,0%,0%
COc1ccc(-c2cn(-c3ccccc3)nc2C(=O)O)cc1OC,5%,1%,-5,1%,2%,-1%
C[C@H]1CN([C@@H](C)CO)C(=O)c2cc(Br)cnc2O[C@@H]1CN(C)C(=O)C1CCC1,·,-27%,-13,?,·,·
COc1ccc(C2=NN(CN3C(=O)C(=O)c4ccccc43)C(c3ccc(C)cc3)C2)cc1 (centres undefined),-3%,18µM*,-17,?,29%,30%
Cc1nc(SCC(=O)Nc2ccc3[nH]c(=O)[nH]c3c2)nc(C)c1C,2%,-17%,-3,-10%,1%,-10%
Cc1cc(NC(=O)C2CCCC2)n(-c2nc3ccccc3[nH]2)n1,?,18µM*,-16,?,20%,?
COc1ccc(N2C(=O)C(C)C(Cc3ccc(C)cc3)C2=O)cc1 (centres undefined),-1%,3%,-20,-24%,?,0%
COc1ccc(CNc2ccc(C)c(C)c2)cc1,-4%,0%,7,-2%,8%,?
CCOc1ccc(-n2c(SCC(=O)N3CCCCCC3)nc3c([nH]c4ccccc43)c2=O)cc1,·,21µM*,·,23µM*,·,·
COc1ccc(NC(C)=O)cc1NC(C)C(=O)Nc1cccc(S(=O)(=O)N2CCOCC2)c1 (centres undefined),-8%,0%,-10,-18%,-3%,?
COC(=O)C1=C(C)N(Cc2ccccc2)C(=S)N[C@H]1CCc1ccccc1,·,·,·,·,·,37%
Cc1ccnn1CC(=O)N/N=C/c1ccc([N+](=O)[O-])s1,?,26µM*,30,23µM*,12%,8%
O=C(C1=C[C@H](c2coc3ccccc3c2=O)C[C@H](OCc2ccc(CO)cc2)O1)N1CCN(Cc2ccc3c(c2)OCO3)CC1,12%,7.3µM*,·,7.3µM*,?,-2%
COc1cccc(NC(=O)Cn2cc(C=O)c3ccccc32)c1,2%,16µM*,36,26µM*,3%,3%
Oc1ccc(C[C@H]2CNC(=S)N2C[C@H]2CCCN2C[C@H](Cc2ccccc2)N2C[C@H](Cc3ccc(O)cc3)N(CCc3ccccc3)C2=S)cc1,·,7.3µM*,?,4.1µM*,·,·
